PubChem BioAssay (NCATS)
“And” between values parts separate entries of the source, which are not always exact repeats. Identical values can stand only once. Inconclusive results are not listed. The source made the active and inactive calls. The call rests on the fitted dose curve; in most records, active means well fitted inhibition curve with a large enough effect; inconclusive means small, poorly fitted or top-dose-only effect; inactive means flat fitted curve, though single readings scatter.

system: KB-3-1; test: Cytotoxic Profiling of Annotated Libraries Using Quantitative High-Throughput Screening (AID 1296008); conditions: Five cell lines viability, CellTiter-Glo ATP luminescence, 48-72 h; max response: hits give low values; further: nearly all actives have a fitted effect of over 60% in size
Outline: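 Compounds were pin-transferred onto cells and incubated 48 or 72 hr at 37 degree Celsius, 95% humidity. CellTiter-Glo was added, plates sat 10 min at room temperature, then ATP-coupled luminescence was imaged as the viability read-out.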
On the % scale 0 is the no-effect control and ±100 the full control effect; potency means the concentration at half of the fitted maximal effect.

| Structure (SMILES) | max response | Potency |
| --- | --- | --- |
| C(=C\c1ccncc1)/c1ccccc1 | 1.91% (inactive) and -0.505% (inactive) |  |
| N#Cc1ccc2c(c1)N(CCCN1CCC(O)CC1)c1ccccc1S2 | 1.4% (inactive) |  |
| CN[C@@H]1[C@@H](O)[C@@H](O[C@@H]2[C@@H](O)[C@H](O[C@H]3O[C@H](CN)[C@@H](O)[C@H](O)[C@H]3O)[C@@H](N)C[C@H]2NC(=O)C(O)CN)OC[C@]1(C)O (stereo not given in full) | 36% (inactive) |  |
| CC(=O)N[C@@H]([C@@H](O)[C@H](O)[C@H](O)CO)[C@@H](O)CC(=O)C(=O)O | 10.5% (inactive) |  |
| CC(=O)[O][Al][O]C(C)=O | -5.29% (inactive) |  |
| O=C1NC(=O)[C@H]2[C@@H]1[C@@H]1C=C[C@H]2C1 | -8.53% (inactive) |  |
| F[Si-2](F)(F)(F)(F)F | 6.45% (inactive) |  |
| CC(C)CCC[C@@H](C)[C@H]1CC[C@H]2[C@@H]3CC=C4C[C@@H](O)CC[C@]4(C)[C@H]3CC[C@]12C | -10.6% (inactive) |  |
| Cc1cccc(C)c1NC(=O)NC1=CCCN1C | -2.58% (inactive) |  |
| O=C(Nc1ccc(O)cc1)c1ccccc1O | 4.06% (inactive) |  |
| O=C1[O][Bi][O]c2ccccc21 | -7.6% (inactive) |  |
| CCCCC(CC)COS(=O)(=O)O (stereo not given) | -16.9% (inactive) |  |
| O=C(CCCN1CCN2CCCC2C1)c1ccc(F)cc1 (stereo not given) | 3.11% (inactive) |  |
| CC1=CC(=C(c2ccc(N)cc2)c2ccc(N)cc2)C=CC1=N |  | 10.3 µM (active) |
| CN[C@H](CC(C)C)C(=O)N[C@H]1C(=O)N[C@@H](CC(N)=O)C(=O)N[C@H]2C(=O)N[C@H]3C(=O)N[C@H](C(=O)N[C@@H](C(=O)O)c4cc(O)cc(O)c4-c4cc3ccc4O)[C@H](O)c3ccc(c(Cl)c3)Oc3cc2cc(c3O[C@@H]2O[C@H](CO)[C@@H](O)[C@H](O)[C@H]2O[C@H]2C[C@](C)(N)C(O)[C@H](C)O2)Oc2ccc(cc2Cl)[C@H]1O (stereo not given in full) | 9.66% (inactive) and -29.2% (inactive) |  |
| c1ccc2cc(C3=NCCN3)ccc2c1 | -9.97% (inactive) |  |
| C=CC[C@@H]1/C=C(\C)C[C@H](C)C[C@H](OC)[C@H]2O[C@@](O)(C(=O)C(=O)N3CCCC[C@H]3C(=O)O[C@H](/C(C)=C/[C@@H]3CC[C@@H](O)[C@H](OC)C3)[C@H](C)[C@@H](O)CC1=O)[C@H](C)C[C@@H]2OC | 2.3% (inactive) |  |
| CCCCCCCCCCCCCCCCCC(=O)OC[C@@H](O)[C@H]1OC[C@H](O)[C@H]1O | -10% (inactive) |  |
| CC(C)c1nc(N(C)S(C)(=O)=O)nc(-c2ccc(F)cc2)c1/C=C/C(O)CC(O)CC(=O)O (stereo not given) | 0.926% (inactive) |  |
| CCOC(=O)[C@@H](N)CS | -7.89% (inactive) |  |
| O=P(O)(O)OP(=O)(O)OP(=O)(O)O | -3.72% (inactive) |  |
| OCl | 19.8% (inactive) |  |
| CC(C)[C@@H](N)C(=O)O | -13.9% (inactive) |  |
| COc1ccc2c(=O)c(C)c(-c3ccccc3)oc2c1CN(C)C | 2.73% (inactive) |  |
| Nc1ncnc2c1ncn2[C@H]1CC[C@@H](CO)O1 | -2.72% (inactive) |  |
